# Compound activity as filed in PubChem BioAssay.
# Pf growth 96h: P. falciparum growth inhibition at 96 hour, primary screen for plastid delayed-death inhibitors; P. falciparum luciferase reporter growth, 96 h; Potency, µM (top dose mostly 28.7 µM), for inactives: at the top dose activity change, negative = inhibition, actives largely listed as inhibitors; 6.9% of 320,000 active; AID 504834; note: potency is the fitted concentration of half-maximal effect; % is set by controls: 0 for no effect and ±100 for the full control effect
#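 Infected RBCs, 2% Hct / 0.05% parasitemia final; luciferase-reporter P. falciparum; cpd 96 h, 37 C, 5% CO2; luciferase detection reagent; luminescence.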
# NS1 function inh: influenza NS1 inhibition; AID 2326; 0.4% of 270,000 active; Potency, µM (series often up to 46.1 µM), without a hit: at the highest dose activity, positive = more growth; calls by dose curve; note: potency is the fitted concentration of half-maximal effect; actives are rising curves; nearly all actives have a fitted effect of over 50% in size
#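 S. cerevisiae expressing influenza A NS1, grown in glucose, washed, then diluted 1:100 into pH 6.0 -URA galactose medium with 23 nl compound. Growth recovery read as OD600; NS1-free strain serves as control.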
# Shiga toxin inh: inhibitors of Shiga toxin in Vero cells; Vero cells, Shiga toxin protein synthesis inhibition reporter; inhibition, % at 38.7 µM; 9.2% of 290,000 active; in the data active = inhibition mostly above about 28%, no sharp cut-off; inactive = mostly below about 43%; note: 0% is about no effect
# Cycloheximide cs: counter-screen for Shiga toxin inhibitors: cycloheximide protein synthesis inhibition; cell reporter, cycloheximide protein synthesis inhibition counterscreen; max response, %; 12% of 300,000 active; AID 2314; in the data active = max response mostly above about 13%, no sharp cut-off; inactive = mostly below about 14%; note: read at 38.3 µM for the half of the compounds with a filed dose; 0% is about no effect
# Pf growth 48h: P. falciparum growth inhibition at 48 hours (one generation). Potency, µM (doses to about 28.7 µM), without a hit: top-dose activity change, negative = inhibition, usual class: inhibitors. P. falciparum luciferase growth in erythrocytes, 48 h. 5.9% of 310,000 active; note: potency is the fitted concentration of half-maximal effect; % is set by controls: 0 for no effect and ±100 for the full control effect
#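 Erythrocytes infected with P. falciparum carrying an integrated firefly luciferase reporter (2% hematocrit, 0.1% parasitemia final) were exposed to compounds in RPMI 1640 with 0.5% Albumax at 37 C, 5% CO2. Growth inhibition was scored as reduced luminescence.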
# Starred values were filed as active, the others as inactive; ? = inconclusive; . = no result shown; + = active, no number; [ ] = dose if it differs, or a comment. The list is not random: actives were taken first. Their share in the collection is about 21%. Unless noted, calls come from the whole dose curve; as a rule, active = well fitted inhibition curve with a large enough effect; inconclusive = small, poorly fitted or top-dose-only effect, or another doubt; inactive = no such curve, though single readings can be large or run the other way.
SMILES,Pf growth 96h,NS1 function inh,Shiga toxin inh,Cycloheximide cs,Pf growth 48h
O=C(OCC#CCSc1nnc(-c2ccc(Br)cc2)o1)c1ccco1,4.4%,-2.5%,47.3*,18.9*,43.1%
Cc1noc(C)c1COc1ccccc1C(=O)NCc1ccccc1Cl,5.22µM*,.,.,.,?
COc1ccc(N2C(=O)N3[C@H](c4ccc(Cl)cc4)[C@@H]4C(=O)N(C5CCCCC5)C(=O)[C@@H]4[C@]3(Cc3ccc(Cl)cc3)C2=O)cc1,1.17µM*,14.3%,64.3*,12.4*,-107.0%
COc1ccccc1NC(=S)NNC(=O)c1ccc(O)cc1,0.37µM*,1.1%,27.0,24.1*,.
Cc1ccc2oc3c(c(=O)c2c1)C(c1ccc(F)cc1)N(CCCN1CCOCC1)C3=O (configuration not stated),?,7.2%,-11.2,9.3,.
COc1cc(OC)cc(C2=Nn3c(nnc3-c3ccccc3O)SC2)c1,.,.,-2.0,11.3,.
C=CCN1C2CCCC1CC(NC(=O)Nc1cc(C)cc(C)c1)C2 (configuration not stated),-37.0%,-1.1%,-1.4,8.0,-22.8%
Cn1ccc(NS(=O)(=O)c2cc(Br)ccc2Br)n1,5.0%,.,.,.,-1.6%
Cc1cccnc1NC(=O)c1ccc2nc(N)sc2c1,11.9%,-0.1%,72.5*,27.7*,.
Cc1cc(SCC(=O)c2ccc(Cl)cc2)nc(=O)[nH]1,-1.9%,15.0%,52.3*,43.2*,-6.3%
CC1CCCC(NC(=O)c2nn(C)c3c2CS(=O)(=O)c2ccccc2-3)C1C (configuration not stated),3.3%,10.0%,-1.0,-1.6,-3.2%
COc1ccc(CC2(CO)CCN(CC3=Cc4cc(Cl)ccc4OC3)CC2)cc1,25.1%,-6.6%,-6.8,-3.8,0.0%
Cc1sc(NC(=O)COc2ccccc2)c(C#N)c1C,23.6%,.,95.6*,41.4*,108.7%
Cc1ccc(S(=O)(=O)N2CCN(C(=O)COC(=O)c3ccc(Br)o3)CC2)c(C)c1,5.6%,.,.,.,?
O=C(Cn1cnc2ccccc2c1=O)Nc1ccc2c(c1)OCO2,132.4%,-18.6%,+,56.0*,131.3%
CC(C)CC(NC(=O)C(NC(=O)OC(C)(C)C)C(C)C)C(=O)N1CCCC1C(N)=O (configuration not stated),-0.4%,5.6%,-13.6,-3.4,12.8%
CCN(CC)S(=O)(=O)c1ccc(C(=O)NCCN(C)C)cc1,33.8%,2.6%,-6.2,-2.8,-6.6%
CC(C)OC(=O)CCC(=O)Nc1nc2ccccc2s1,-16.2%,-16.4%,30.5,12.7,.
CCSc1nnc(SCC(=O)c2c(N)n(C)c(=O)n(C)c2=O)s1,4.15µM*,.,.,.,?
O=C1C(=O)N(CCCn2ccnc2)C(c2ccc(Br)cc2)/C1=C(\O)c1ccc2c(c1)OCCO2 (configuration not stated),9.28µM*,1.8%,-19.5,-5.2,-0.4%
COc1cccc(CN(C)CC(=O)Nc2cc(S(=O)(=O)N3CCCC3)ccc2Cl)c1OC,?,.,.,.,11.7µM*
CN1C(C(=O)Nc2cccc(O)c2)=CC(c2ccco2)=NS1(=O)=O,24.4%,16.2%,7.8,10.4*,54.4%
Cc1nc(SCC(=O)N2CCc3ccccc32)n[nH]1,?,-2.1%,41.1,33.1*,0.0%
O=C(O)C12CC3(C(=O)O)CC(C(=O)O)(CC(C(=O)O)(C1)C3=O)C2=O,.,-0.3%,.,.,.
O=C(CCCN1CCC(C(=O)c2ccc(F)cc2)CC1)c1ccc(F)cc1,-7.4%,4.0%,-12.4,-1.1,?
SMILES,Pf growth 96h,NS1 function inh,Shiga toxin inh,Cycloheximide cs,Pf growth 48h
Clc1ccc(/C=N/Nc2nnc(-c3ncc[nH]3)c3ccccc23)cc1,39.1%,22.3%,112.5*,34.3*,62.5%
Cc1nn(C)c(Oc2ccccc2)c1CCNC(=O)CCl,10.4µM*,2.0%,-4.3,-3.0,?
COc1cccc(-c2nc(CS(=O)(=O)CC(=O)Nc3cc(F)ccc3F)c(C)o2)c1,16.2%,6.3%,-9.6,2.4,12.2%
C=CCOc1c(Cl)cc(CNc2ccc(C)c(Cl)c2)cc1OC,?,-0.2%,-10.1,-3.3,.
Fc1ccc2c(c1)[C@H]1OCC[C@H]1[C@@H](c1ccco1)N2,-22.4%,-7.8%,8.2,4.6,22.1%
COCCn1c(SCC(=O)Nc2cccc(C)n2)nnc1-c1ccco1,-29.5%,0.6%,22.8,8.8,1.9%
COC(=O)C(Cc1ccccc1)NC(=O)c1cc(S(=O)(=O)N(C)C)ccc1Cl (configuration not stated),2.5%,-3.4%,11.3,-4.2,0.0%
O=C1CSC(=S)N1/N=C\c1ccc(Cl)c([N+](=O)[O-])c1,.,16.7%,.,.,.
COc1cc2c(cc1NC(=O)COC(=O)CNC(=O)c1ccccc1)oc1ccccc12,110.7%,-37.7%,48.8*,31.5*,43.8%
COc1ccc(NC(=O)N2CC(C)OC(C)C2)cc1OC (configuration not stated),5.5%,1.0%,11.3,1.0,24.8%
